This is a sample that favours compounds with a hit; in the whole collection about 11% have one here.
PNC assembly inh: blocks assembly of the perinucleolar compartment; PC3M PTB-GFP, PNC prevalence imaging, 16 h; hits give low values; activity change (PNC), negative = inhibition, % at 10 µM; 140,000 compounds, 3.1% hits;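 active = readout at or below -70, meaning at least 70% loss of cells showing the perinucleolar compartment, a nuclear body marking cancer cells; inconclusive = readout between -30 and a set limit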;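 note: plate controls were DMSO wells for no effect and camptothecin positive control wells for full effect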
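Read-out is percentage of cells bearing a perinucleolar compartment, from automated 20x imaging of fixed, Hoechst-stained PC3M PTB-GFP cells. Cells were seeded 4 h, then exposed 16 h to compound (23 nl of library stock) in duplicate plates.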
HPGD block: inhibitors of human 15-hydroxyprostaglandin dehydrogenase (HPGD). 150,000 compounds, 4.3% hits. purified HPGD, NADH fluorescence kinetic, PGE2 substrate. Potency, µM, for the others: at the top dose activity change, negative = inhibition, hits mostly inhibitors; active = well fitted inhibition curve with a large enough effect, not every such curve was filed as active; inconclusive = small, poorly fitted or top-dose-only effect, or another doubt; inactive = no such curve, though single readings can be large or run the other way; note: potency is the fitted concentration of half-maximal effect
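NADH formation kinetics: reaction with 30 uM PGE2 and 1 mM NAD+ (final), 20 nM enzyme, Tris-HCl pH 8 with Tween 20, after 15 min compound preincubation at room temperature. Fluorescence change, last versus first of five reads.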
IMPase cell inh: membrane-permeable compound that blocks inositol monophosphatase | 120,000 tested, under 10 active | CHO-M1 cells, IP1 accumulation, HTRF TR-FRET ratio | P97697 | AID 901 | inhibition (IP1 accumulation), % at 46.1 µM; active = well fitted curve in the direction sought with a large enough effect in the signal ratio, not every such curve was filed as active; inconclusive = small, poorly fitted or top-dose-only effect, or a change in a side signal; inactive = no such curve, though single readings can be large or run the other way; the % refers to the signal ratio;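 note: cells stimulated with carbachol in lithium chloride buffer; plate controls were DMSO basal wells for no effect and reference inhibitor wells for full effect; higher means more IMPase inhibition seen as more IP1 and lower FRET ratio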
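Measured: the HTRF emission ratio (665/620 nm) plus the 620 nm donor channel, each fitted to the Hill equation to give AC50. Cells were CHO-M1 given compounds up to 46 uM and a 30 min carbachol stimulation at 37C.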
IMPase Li cell: membrane-permeable IMPase blocker, potentiated with lithium | 210,000 compounds, 0.35% hits | CHO-M1 cells, IP1 TR-FRET (IP-One), carbachol + lithium | Potency, µM (series often up to 59.4 µM), for the others: at the highest dose activity, negative = IMPase inhibition, most hits filed as inhibitors;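 note: IP1 builds up when IMPase is blocked and the TR-FRET signal falls; potency is the fitted concentration of half-maximal effect; plate controls were basal vehicle for no effect and high inhibitor control for full effect; nearly all actives have a fitted effect of over 50% in size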
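CHO-M1, 2000 cells/well, 16–30 h culture; cpd + low Li+, 30 min 37C; lysis with d2-IP1/Eu-anti-IP1 Ab, 10 min RT; TR-FRET 665/620 ratio and 620 channel; AC50 via Hill.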
ALOX12 inhib: inhibitors of human 12-lipoxygenase (ALOX12). 150,000 compounds, 0.12% hits. purified 12-hLO, xylenol orange hydroperoxide absorbance. P18054. Potency, µM (series often up to 57.1 µM), without a hit: top-dose activity change, negative = inhibition, most hits filed as inhibitors. AID 1452; note: potency is the fitted concentration of half-maximal effect; nearly all actives have a fitted effect of over 55% in size
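Purified human 12hLO (150 nM final) was preincubated with compounds for 15 min at room temperature in 25 mM Hepes pH 7.0, 0.01% Triton X-100, then reacted with 40 uM arachidonic acid for 30 min. Hydroperoxide was detected with ferrous iron/xylenol orange.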
ALDH1A1 block: inhibitors of human aldehyde dehydrogenase 1A1. P00352. 220,000 compounds, 7.3% hits. AID 1030. Purified ALDH1A1, NADH fluorescence, propionaldehyde substrate. Potency, µM (doses to about 75.3 µM), for inactives: at the highest dose activity, negative = inhibition, actives largely listed as inhibitors; active = well fitted inhibition curve with a large enough effect, not every such curve was filed as active; inconclusive = small, poorly fitted or top-dose-only effect, or another doubt; inactive = no such curve, though single readings can be large or run the other way;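 note: potency is the fitted concentration of half-maximal effect; plate controls were no enzyme wells and a reference inhibitor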
Target sequence (P00352 whole entry, looked up): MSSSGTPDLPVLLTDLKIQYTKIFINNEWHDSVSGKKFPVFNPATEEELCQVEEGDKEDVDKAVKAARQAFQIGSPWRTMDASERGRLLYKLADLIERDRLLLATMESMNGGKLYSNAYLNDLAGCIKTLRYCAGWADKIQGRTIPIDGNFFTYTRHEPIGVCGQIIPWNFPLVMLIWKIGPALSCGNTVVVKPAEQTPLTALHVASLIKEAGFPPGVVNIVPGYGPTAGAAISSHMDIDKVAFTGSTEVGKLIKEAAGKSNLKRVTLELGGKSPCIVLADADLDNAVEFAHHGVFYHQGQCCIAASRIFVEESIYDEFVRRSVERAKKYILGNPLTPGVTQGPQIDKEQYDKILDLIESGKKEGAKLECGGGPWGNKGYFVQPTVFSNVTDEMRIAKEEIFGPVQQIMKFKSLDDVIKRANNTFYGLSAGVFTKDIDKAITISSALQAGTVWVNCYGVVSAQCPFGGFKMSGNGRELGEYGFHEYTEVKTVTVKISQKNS
Numbers without * were called inactive; ? = inconclusive; . = no result given; [ ] = dose if it differs, or a comment. Unless noted, calls come from the whole dose curve; as a rule, active = well fitted curve in the direction sought with a large enough effect; inconclusive = small, poorly fitted or top-dose-only effect, or another doubt; inactive = no such curve, though single readings can be large; an effect the other way counts as inactive or inconclusive. Unless noted, % is set by controls: 0 for no effect and ±100 for the full control effect.

SMILES	PNC assembly inh	HPGD block	IMPase cell inh	IMPase Li cell	ALOX12 inhib	ALDH1A1 block
CS(=O)(=O)Nc1cccc(-c2cncnc2-n2ccnc2)c1	.	.	.	1%	.	?
Cn1nc(C(=O)NC2CCCCC2)c2ccccc2c1=O	?	-9%	0	-6%[38.3 µM]	6%	?
CNc1nc(-c2c(C)noc2C)nc2ccccc12	.	.	.	-1%	.	7%
NC(N)=NCCCC(NC(=O)C(N)Cc1ccc(O)cc1)C(=O)O (stereo not drawn)	.	-17%	.	1%	0%	-9%
Cc1ccc2cc(CN(Cc3ccc4c(c3)OCO4)Cc3nnnn3Cc3ccco3)c(=O)[nH]c2c1	?	-28%	1	11%[38.3 µM]	-22%	14µM*
CC1(C)Cc2c(C#N)c(OCC(=O)c3ccc(Cl)cc3)nc(-c3ccoc3)c2CO1	-94*	.	8	.	-11%	0.4µM*
O=C(Cn1nc(-c2ccccc2Cl)ccc1=O)Nc1ccc(Br)cc1	.	.	.	13%	.	7.9µM*
CCOc1ccccc1C1C(C(N)=O)=C(C)Nc2nc(-c3cccc(C)c3)nn21 (stereo not drawn)	?	-7%	6	0%[38.3 µM]	-8%	20µM*
CCCCNC(=O)CSc1nnc(-c2ccc(S(=O)(=O)N3CCCC3)cc2)n1C	-100*	-24%	1	2%	-3%	2%
O=C1NC(=O)[C@@]2(CCOc3ccc(F)cc32)N1	.	-2%	.	-1%	0%[0.00818 µM]	1%
Cc1nn(-c2ccccc2)c2c1C(=O)N(c1ccccc1)C(=O)C(C)(C)C2	29	-21%	2	5%[38.3 µM]	1%	13µM*
CC1=C(C(N)=O)C(c2cccs2)n2nc(-c3cccc(C)c3)nc2N1 (stereo not drawn)	?	0%	-7	7%[38.3 µM]	-2%	3%
O=C(O)c1cc2ccccc2c(Cc2c(O)c(C(=O)O)cc3ccccc23)c1O	.	-2%	.	-6%	1%[11.4 µM]	-8%[13.5 µM]
S=c1[nH]nc(-c2ccco2)n1-c1ccc(Cl)cc1	.	.	.	-25%	.	-7%
CN(Cc1ccco1)c1nc(-c2cccc(C#N)c2)nc2ccccc12	.	?	.	14%	-8%	?
CCC1=NN2C(=N)/C(=C\c3ccc(SCc4ccco4)o3)C(=O)N=C2S1	-23	-23%	2	-15%[38.3 µM]	-7%	-11%
Nc1nc2ccccc2n1C(=O)c1ccccc1	.	.	.	1%	.	3%
Cc1cc(=O)[nH]c(SCC(=O)N2CCCc3ccccc32)n1	-100*	-9%	-4	19%	-3%	-1%
Cn1cc(SCC(=O)NCc2ccc3c(c2)OCO3)c2ccccc21	-24	-20%	?	26%[38.3 µM]	-3%	?
O=C(CSc1nnc(COc2ccc(Cl)cc2)o1)N1c2ccccc2CCc2ccccc21	-17	2%	8	19%[38.3 µM]	-9%	22µM*
O=C(NCCN1CCN(c2ccccc2)CC1)c1cccn2c(=O)c3ccccc3nc12	22	.	-4	.	-1%	6%
COC(=O)C1=C(C)OC(N)=C(C#N)C1c1cccnc1 (stereo not drawn)	?	-2%	-2	22%[38.3 µM]	5%	-4%
COc1cc(NC(=S)NC(=O)c2ccccc2F)ccc1NC(=O)c1ccco1	18	-26%	.	-2%	-2%	32µM*
CCc1ccc2[nH]c(=O)c(CN(CCCN3CCOCC3)C(=O)Nc3ccc(F)cc3)cc2c1	19	?	7	32%[38.3 µM]	-6%	?
Cc1cc(C)nc(N2CCCC(C(=O)Nc3nnc(C)s3)C2)n1 (stereo not drawn)	2	.	-2	.	1%	-14%
CCOC(=O)Cc1ccc(NS(=O)(=O)c2ccc(SC)cc2)cc1	-8	-15%	7	24%[38.3 µM]	-1%	8.9µM*
O=c1cc(-c2ccccc2)oc2cc(O)cc(O)c12	.	-22%	0	23%	-14%	8.9µM*
NNC(=O)c1ccc(COc2ccc3c(c2)CCC3)o1	2	-1%	-5	-3%	-2%	7.9µM*
Cc1ccc(S(=O)(=O)N(C)Cc2cc3ccccc3[nH]c2=O)cc1	-99*	-22%	-1	26%[38.3 µM]	-24%	3%
